Experimental findings from PubChem BioAssay AID1445 (SRMLSC, 2008) are described below.

About 910 (0.41%) of roughly 220,000 compounds were called active. The sample as a whole holds a higher share of actives than the screen did. Entries with a potency or affinity are not part of this list. Values without a mark were called inactive.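 How the source made its calls: active means primary inhibition above the hit cutoff, then over 50% inhibition at one or more dose response concentrations (cut at about 23% in these data, passing the limit was not always enough); inconclusive means conflicting primary data, or primary hits not chosen for dose response; inactive means low primary inhibition, or under 50% at every dose.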

In general, inhibition refers to the drop in the measured response relative to a control, in per cent.

The target in the assay is Aminopeptidase N (Plasmodium falciparum (isolate 3D7)) (UniProt O96935). Description: P. falciparum M1AAP inhibitors, biochemical, fluorogenic H-Leu-NHMec substrate, 1536-well (AID 1445).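 Further: plate controls were DMSO full reaction for no effect and no enzyme background for full effect.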 Particulars: recombinant M1AAP, H-Leu-NHMec fluorogenic kinetic assay; at 30 µM, stronger effect = higher value unless noted.
Aminopeptidase N (Plasmodium falciparum (isolate 3D7)), sequence (O96935 whole entry, looked up): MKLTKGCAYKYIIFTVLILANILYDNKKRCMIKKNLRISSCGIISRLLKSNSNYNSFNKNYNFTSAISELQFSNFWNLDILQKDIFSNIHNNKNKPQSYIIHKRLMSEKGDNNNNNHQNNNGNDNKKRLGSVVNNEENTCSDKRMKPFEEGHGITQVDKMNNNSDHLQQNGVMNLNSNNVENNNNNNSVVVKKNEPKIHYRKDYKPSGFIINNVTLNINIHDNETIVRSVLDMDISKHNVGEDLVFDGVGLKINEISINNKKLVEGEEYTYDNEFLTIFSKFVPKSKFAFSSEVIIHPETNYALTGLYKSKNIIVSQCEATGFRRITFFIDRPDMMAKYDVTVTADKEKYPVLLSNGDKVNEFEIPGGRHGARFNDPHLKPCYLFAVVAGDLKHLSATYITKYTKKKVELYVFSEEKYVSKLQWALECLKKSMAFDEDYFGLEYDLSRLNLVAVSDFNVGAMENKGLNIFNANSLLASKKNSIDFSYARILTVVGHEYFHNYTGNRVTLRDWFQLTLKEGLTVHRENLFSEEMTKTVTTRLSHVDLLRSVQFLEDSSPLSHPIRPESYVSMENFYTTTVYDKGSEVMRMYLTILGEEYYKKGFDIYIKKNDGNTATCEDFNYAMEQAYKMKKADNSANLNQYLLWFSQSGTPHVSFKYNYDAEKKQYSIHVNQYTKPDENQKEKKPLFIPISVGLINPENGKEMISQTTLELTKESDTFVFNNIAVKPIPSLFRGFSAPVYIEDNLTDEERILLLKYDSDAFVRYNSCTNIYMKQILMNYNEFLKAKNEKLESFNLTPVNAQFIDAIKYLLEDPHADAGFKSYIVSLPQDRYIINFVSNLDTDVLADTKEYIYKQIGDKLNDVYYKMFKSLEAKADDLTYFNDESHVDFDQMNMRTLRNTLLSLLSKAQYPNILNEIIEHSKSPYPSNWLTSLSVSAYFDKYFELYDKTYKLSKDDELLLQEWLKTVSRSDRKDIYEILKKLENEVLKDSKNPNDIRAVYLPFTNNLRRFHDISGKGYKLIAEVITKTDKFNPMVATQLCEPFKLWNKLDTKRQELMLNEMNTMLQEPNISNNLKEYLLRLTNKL
As to `COc1cc(/C=C2\SC(=O)N(Cc3ccc(Cl)cc3)C2=O)cc([N+](=O)[O-])c1O`, the inhibition was 29.4%.
As for `COc1ccccc1N1C(=O)c2ccc(C(=O)Nc3nccs3)cc2C1=O`, the figure is 7.44%; as for `COc1ccc(O)c(C2NC(CC(C)C)(C(=O)O)C3C(=O)N(Cc4ccccc4)C(=O)C23)c1` (stereo not given), 13.5%.
As for `COc1cccc(/C=C2\SC(=S)N(C(C(=O)O)c3ccccc3)C2=O)c1OC` (stereo not given), the figure is 18.2%; as for `Cc1ccc(S(=O)(=O)NN=C2CCN(Cc3ccccc3)CC2)cc1`, 4.22%; as for `O=C(c1cnn2ccccc12)N1CCN(C2CCCCC2)CC1`, 26.7% (active).
As for `O=C(CSc1ncn[nH]1)NN(c1ccccc1)c1ccccc1`, the figure is 0.8%.
In the case of `Cc1cccc(-c2cc(N)n(-c3ccccc3)n2)c1`, the inhibition was 15.4%.
As for `O=C(CCc1nc(-c2ccccc2F)no1)NCc1ccco1`, the figure is 8.13%.
In the case of `CCOC(=O)N1CCN(c2c(N3CCN(c4cccc(C(F)(F)F)c4)CC3)c(=O)c2=O)CC1` it was 4.51%; in that of `CCSc1nnc(-c2cc3c(s2)-c2ccccc2CC3)o1`, 19.1%.
In the case of `Cc1ccc(C(c2nnnn2CCC(C)C)N2CCN(C)CC2)cc1` (stereo not given) it was -0.91%.
`O=C(Nc1ccccc1C(=O)NC(Cc1c[nH]c2ccccc12)C(=O)O)c1ccco1` (stereo not given): the inhibition was 7.54%.
As for `O=[N+]([O-])c1ccc(-c2ccc(/C=N/c3c(-c4ccco4)nc4ccccn34)o2)cc1`, the figure is 27.6% (active); as for `Cc1ccccc1C(=O)OCc1nnc(-c2ccc(Cl)cc2)o1`, 1.13%.
As for `CN(CC(=O)Nc1ccc(N2CCOCC2)cc1)C(=O)COc1ccccc1F`, the figure is 0.51%; as for `CCNS(=O)(=O)c1ccc(CCC(=O)Nc2ccccc2)cc1`, 3.88%.
As for `COc1ccc(-n2nnnc2SCC(=O)N2CCCC2)cc1OC`, the figure is 0.63%; as for `Cc1ccc(NC(=O)C2CCN(C(=O)c3ccccc3C)CC2)cc1`, 4.97%.
On to `Cc1ccc(S(=O)(=O)N2CCCC2C(=O)Nc2ccc(O)cc2)cc1` (stereo not given), for which the inhibition was 7.62%.
In the case of `CN(C)c1ccc(CNn2cnnc2SCc2ccccc2F)cc1` it was 3.42%; in that of `COc1ccc(CCNC(=O)c2cc(-c3ccc(C)c(C)c3O)n[nH]2)cc1OC`, 0.7%.
In the case of `Cc1ccc(NC(=O)N2CCC(C(=O)NCc3ccccc3)CC2)cc1` it was 26.3% (active).
As for `COc1ccc(S(=O)(=O)N2CCC(C(=O)NCc3cccs3)CC2)cc1`, the figure is 6.28%; as for `CCOc1ccccc1NC(=O)/C(C#N)=C/c1c(C)nn(-c2ccccc2)c1Cl`, 4.31%.
Take `Cc1ccc(NCc2nnc(SCC(=O)Nc3ncc(C)s3)n2CC2CCCO2)c(C)c1` (stereo not given): the inhibition was 0.09%.
For the compound `N#Cc1c(-c2ccccc2)nc(SCC(=O)Nc2nnc(C(F)(F)F)s2)[nH]c1=O`, the inhibition was 17.8%.
As for `Cc1cccc(C)c1-n1cccc1/C=C1\SC(=S)N(c2cccc(C(=O)O)c2)C1=O`, the figure is 6.85%; as for `Cc1ccc(Cn2cccc(-c3nc4ccccc4s3)c2=O)cc1`, 10.1%; as for `O=C1CC(SC(=Nc2ccccc2)Nc2ccccc2)C(=O)N1c1ccc(Cl)c(Cl)c1` (stereo not given), -2.66%.
In the case of `Cc1c2c(nc3c(C(=O)NC4CCCCC4C)cnn13)CCCC2` (stereo not given) it was 3.74%; in that of `N#Cc1cc2c(N)c(C(=O)Nc3ccccc3)sc2nc1N`, -0.33%; in that of `CC(/C=C/c1ccccc1)=N\NC(=O)c1cc(C)nc2ccccc12`, 7.74%.
As for `Cc1c(C(=O)OC2CCCC2)[nH]c2c1C(=O)CC(c1ccco1)C2` (stereo not given), the figure is 25.6% (active).
Take `NNC(=O)c1cc2c(s1)-c1cc(Cl)ccc1SC2`: the inhibition is 3.34%.
In the case of `Cc1cc(C)cc(N(C(=O)c2nsc(Cl)c2Cl)C(C(=O)NC2CCCC2)c2ccc(O)cc2)c1` (stereo not given) it was -3.07%; in that of `COCCNC(=O)COc1ccccc1Cl`, 17.4%.
In the case of `COc1cc2c(cc1OC)CN(C(=O)CSc1nc(C)cc(C)c1C#N)CC2` it was 3.39%; in that of `CC(C)(C)NC(=O)C(c1ccncc1)N(Cc1cccs1)C(=O)c1csnn1` (stereo not given), -14%.
As for `CCOc1cc(/C=C2\SC(=O)N(c3ccc(O)cc3)C2=O)ccc1O`, the figure is 15.2%.
For `O=C(CN1CCN(Cc2ccc(Cl)cc2)C1=O)NCCN1CCCC1`, the inhibition is 1.07%.
As for `COC(=O)c1c(NC(NC(=O)c2ccccc2)(C(F)(F)F)C(F)(F)F)sc2c1CCN(C)C2`, the figure is 2.95%.
As to `CC1CCCCN1C(=O)COc1ccc2ccc(=O)oc2c1` (stereo not given), the inhibition is -2.26%.
In the case of `O=C1c2ccccc2C(=O)N1n1c(=O)[nH]c2ccccc2c1=O` it was 2.13%.
As for `COc1ccc(OC)c(S(=O)(=O)N2CCC(C(=O)NCCc3ccc(OC)c(OC)c3)CC2)c1`, the figure is -4.37%.
In the case of `C=CCn1c(COc2ccc(Cl)cc2)nnc1SCC(=O)N/N=C/c1cccc(O)c1` it was 6.07%; in that of `CC(=O)Nc1ccc2nc(-c3ccncc3)[nH]c2c1`, 10.3%.
For `O=C(O)CC1S/C(=N\N=C2CCCCCCC2)N(c2ccccc2)C1=O` (stereo not given), the inhibition is 7.68%.
As for `O=C(Cc1ccc(Br)cc1)N/N=C/c1ccc(-c2cccc(C(=O)O)c2)o1`, the figure is 14.3%; as for `O=C1CCCN1CCC1CCCCN1Cc1nc(-c2cnccn2)no1` (stereo not given), -4.06%; as for `O=C(O)c1cccc2[nH]c(C(F)(F)F)nc12`, 9.3%.
As to `O=C(Nc1cnc2sc3c(n2c1=O)CCCC3)c1ccc(F)cc1`, the inhibition was 23.9% (active).
As for `CCOC(=O)c1ccc(NC(=O)CSc2nccn2C)cc1`, the figure is 13.7%; as for `Cc1sc(NC(=O)CSc2nnc(-c3ccc(F)cc3)o2)c(C#N)c1C`, 16%; as for `COc1cc(OC)cc(-c2nnc(SCC(=O)N(Cc3ccccc3)C(C)(C)C)o2)c1`, 1.01%.
As for `Cc1cc2cc(C(c3nnnn3Cc3ccco3)N3CCCCC3)c(=O)[nH]c2cc1C` (stereo not given), the figure is 26.8% (active); as for `CSc1ncc(Cl)c(C(=O)Nc2cccc(C)c2)n1`, 6.29%.
Consider `CC(=O)c1ccc(NC(=S)NC(NC(=O)c2ccco2)C(Cl)(Cl)Cl)cc1` (stereo not given), for which the inhibition was 11.3%.
In the case of `CCN(CC)C(C(=O)NC1CCCCC1)c1ccc(C)cc1` (stereo not given) it was -1.29%.
As for `Cc1cc2cc(CN(Cc3ccco3)S(=O)(=O)c3c(C)ccc4nsnc34)c(=O)[nH]c2cc1C`, the inhibition was 12.1%.
